Measured values from article PMC4336329 (PLoS ONE, 2015).
About 14,000 (4.5%) of roughly 310,000 compounds showed an effect of 50% or more. The effect is printed as a negative number. The sample holds strong results, similar compounds and a random draw of the others, so the mix is not that of the screen.

The compounds below were run against human ether-à-go-go-related gene (hERG) potassium channel (human, UniProt Q12809) (assay: primary screen, population patch clamp on CHO cells stably expressing hERG; higher = less effect of the substance).
Chain of human ether-à-go-go-related gene (hERG) potassium channel (Q12809 whole entry, looked up): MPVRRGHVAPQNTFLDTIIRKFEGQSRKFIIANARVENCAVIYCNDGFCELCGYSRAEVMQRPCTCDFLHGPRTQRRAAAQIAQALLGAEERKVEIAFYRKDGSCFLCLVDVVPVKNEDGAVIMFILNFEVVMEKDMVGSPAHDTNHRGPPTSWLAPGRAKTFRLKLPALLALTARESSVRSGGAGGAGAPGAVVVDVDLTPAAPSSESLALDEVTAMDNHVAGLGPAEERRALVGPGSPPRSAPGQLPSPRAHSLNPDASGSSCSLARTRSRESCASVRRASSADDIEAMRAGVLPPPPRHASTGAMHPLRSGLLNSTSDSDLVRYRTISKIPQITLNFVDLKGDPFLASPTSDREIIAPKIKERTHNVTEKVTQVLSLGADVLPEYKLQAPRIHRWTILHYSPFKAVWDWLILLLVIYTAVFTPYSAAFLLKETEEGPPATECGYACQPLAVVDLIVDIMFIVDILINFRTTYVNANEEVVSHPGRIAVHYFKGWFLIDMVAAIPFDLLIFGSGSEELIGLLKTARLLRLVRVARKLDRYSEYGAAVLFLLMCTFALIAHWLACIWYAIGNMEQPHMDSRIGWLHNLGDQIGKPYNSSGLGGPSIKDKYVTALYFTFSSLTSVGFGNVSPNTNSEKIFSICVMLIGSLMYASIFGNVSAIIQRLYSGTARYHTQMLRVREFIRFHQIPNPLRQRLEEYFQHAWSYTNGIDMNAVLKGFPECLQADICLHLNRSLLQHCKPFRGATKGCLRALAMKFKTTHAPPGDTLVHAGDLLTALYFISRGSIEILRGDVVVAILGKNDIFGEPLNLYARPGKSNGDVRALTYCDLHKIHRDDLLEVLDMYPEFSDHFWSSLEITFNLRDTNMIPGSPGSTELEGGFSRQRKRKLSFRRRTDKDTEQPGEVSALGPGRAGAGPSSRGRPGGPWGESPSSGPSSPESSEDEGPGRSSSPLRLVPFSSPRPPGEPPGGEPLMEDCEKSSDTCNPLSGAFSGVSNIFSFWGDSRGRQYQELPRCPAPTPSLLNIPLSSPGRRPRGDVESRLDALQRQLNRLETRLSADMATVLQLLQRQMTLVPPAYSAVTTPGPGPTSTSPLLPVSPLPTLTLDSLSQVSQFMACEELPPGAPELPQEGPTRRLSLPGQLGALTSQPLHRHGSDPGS
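Further: peak tail current of the secondary pulse compared with the same well before compound.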

Row | SMILES | hERG current change (%, negative = inhibition) at 10uM [%]
1 | O=C(Nc1c(C(=O)N2CCOCC2)cnn1-c1ccccc1)c1ccc([N+](=O)[O-])cc1 | -16
2 | CCN(c1cccc(C)c1)S(=O)(=O)c1c(C)[nH]c(C)c1C(=O)N1CCCCC1 | 5.45
3 | Cl.NC(=O)C1CCN(C(c2ccccc2F)c2nnnn2Cc2ccco2)CC1 (stereo not shown) | 11.1
4 | O=C(Cc1ccccc1)NN1C(=O)c2ccccc2C1=O | -9.37
5 | CCCCOC(=O)CN1C(=O)c2ccc(C(=O)OCCCC)cc2C1=O | 4.54
6 | Clc1ccccc1CN1CCN(c2ccccc2Cl)CC1 | 16
7 | O=C(COc1ccc2c3c(c(=O)oc2c1)CCC3)NCC(O)c1ccccc1 (stereo not shown) | 11.5
8 | Cc1cc(Cl)c(S(=O)(=O)NCC2CCCO2)cc1OCC(N)=O (stereo not shown) | 4.47
9 | COc1ccc(-n2c(SCC(=O)OC(C)C)nnc2-c2ccccn2)cc1 | -14.4
10 | CN(/N=C/c1ccncc1)c1cnc2ccccc2n1 | 19.3
11 | CN1C(=O)Cc2cc(S(=O)(=O)N3CCN(c4ccc(Cl)cc4)CC3)ccc21 | -2.2
12 | CCC1Oc2ccc(C)cc2N(CC(=O)N2CCN(c3ccc(F)cc3)CC2)C1=O (stereo not shown) | -54.1
13 | COc1ccc(C(=O)NNC(=O)CN2CCC(n3nnc4cc(C)ccc43)CC2)cc1 | -15
14 | CC1CCCN(CCCNC(=O)c2coc3nc4ccccc4nc23)C1 (stereo not shown) | -5.67
15 | Cc1cccc(NC(=S)Nc2c(C)n(C)n(-c3ccccc3)c2=O)c1C | -2.23
16 | O=C(Cc1ccc(F)cc1)OCC(=O)c1cc2ccccc2o1 | -2.43
17 | O=C(c1ccc2ncsc2c1)N1CCCCC1 | 17.9
18 | COC(=O)c1nnn(-c2ccccc2)c1N | -7.91
19 | COc1ccc(S(=O)(=O)N2CCN(CC(O)COc3ccc(C#N)cc3)CC2)cc1OC (stereo not shown) | -46.9
20 | COC(CNC(=O)C1CCCN1C(=O)OCc1ccccc1)OC (stereo not shown) | 5.41
21 | Cc1ccsc1C(=O)NCC(C)(C)N1CCOCC1 | -9.41
22 | CCOc1ccc(-n2c(SCc3cc(=O)oc4cc(C)c(C(C)C)cc34)nnc2-c2cccnc2)cc1 | -37.2

Row | SMILES | hERG current change (%, negative = inhibition) at 10uM [%]
23 | COc1ccc(Cl)cc1C(=O)CSc1nnnn1C1CCCC1 | -6.05
24 | CC(=O)N1c2ccc(S(=O)(=O)NCCC(=O)NCCc3cccc(C)c3)cc2CC1C (stereo not shown) | -4.31
25 | CCOC(=O)CN1C(=O)C(C)(C)Oc2ccc(C(=O)Nc3ccccc3OC)cc21 | -6.76
26 | Cc1ccc(CC(=O)NCCc2ccc(S(N)(=O)=O)cc2)cc1 | 5.87
27 | Cn1c(=O)[nH]c(=O)c2c1nc(Br)n2Cc1cccc(Br)c1 | 15.1
28 | CCN(CC)c1ccc(NC(=O)CN2CCN(c3nc(C)cc(C)n3)CC2)cc1 | -21.7
29 | CC(C)(C)OC(=O)NCCCCCNC(=O)c1[nH]cnc1C(=O)NC1CCN(C(=O)OC(C)(C)C)CC1 | -78.1
30 | C=CCn1c(SCc2ccc(C#N)cc2)nnc1-c1cccc(OC)c1 | -67.4
31 | CCc1ccc2[nH]c(=O)c(CN(Cc3ccccc3OC)Cc3nnnn3Cc3ccco3)cc2c1 | -14.3
32 | Cc1cccc(OCC(=O)N(Cc2ccc(C)o2)C2CCS(=O)(=O)C2)c1 (stereo not shown) | -42.6
33 | CCN(CC(=O)Nc1cc(Cl)ccc1C)C(=O)CN1C(=O)NC2(CCCC2)C1=O | 8.3
34 | CCC(C)(C)NC(=O)CN(C(=O)CNS(=O)(=O)c1ccccc1)c1ccc2c(c1)OCCO2 | 6.92
35 | COc1ccc(CCN(C)Cc2c(O)ccc3cc(Br)ccc23)cc1OC | -59.5
36 | Cc1ccc(S(=O)(=O)N2CCN(c3ncccn3)CC2)cc1C | 13.9
37 | CCCn1c(SCC(=O)Nc2cccc(C(=O)OC)c2)nnc1-c1cccnc1 | -42
38 | COc1ccc(Nc2ccc([N+](=O)[O-])cc2[N+](=O)[O-])cc1 | -32.5
39 | CCCn1c(NC(=O)C2CCN(S(=O)(=O)c3cccs3)CC2)nc2ccccc21 | -68.8
40 | COc1cc2c(cc1OC)CN(C(=O)c1cc(Cl)nc(Cl)c1)CC2 | 12.1
41 | Cc1ccc(/C=N/NC(=O)CN2CCN(S(=O)(=O)c3ccc(Br)cc3)CC2)s1 | -58.9
42 | C[N+](C)(C)CCN1C(=O)CSC1=O.[I-] | 10.3
43 | COc1cccc2cc(C(C)=O)oc12 | 15.5
44 | CC(=O)c1cccc(CN2CCC(n3nccc3NC(=O)c3ccc4c(c3)OCO4)CC2)c1 | -7.62

Row | SMILES | hERG current change (%, negative = inhibition) at 10uM [%]
45 | O=C(C1CC1)N1CCN(c2ccnc3cc(Cl)ccc23)CC1 | -73.6
46 | CNC(=O)c1ccsc1NC(=O)C1CCCN1S(=O)(=O)c1cccs1 (stereo not shown) | 7.6
47 | CCc1nnc(NC(=O)CSc2nnnn2-c2cccc(C(=O)OC)c2)s1 | 8.39
48 | CC(=O)Nc1ccc(S(=O)(=O)N2CCN(c3nnnn3-c3ccccc3)CC2)cc1 | 13.1
49 | COCCN1C(=O)CC(NNC(=O)c2ccc(S(=O)(=O)N3CCCC3)cc2)C1=O (stereo not shown) | 10
50 | Cc1ccccc1Cn1c2ccccc2c2cnn(CC(=O)NCCCN3CCOCC3)c(=O)c21 | -18.6
51 | CCOc1cc(C=C2C(=O)NC(=O)NC2=O)ccc1OS(=O)(=O)c1ccccc1 | -18
52 | O=C1CC(N2CCOCC2)=NN1c1ccc([N+](=O)[O-])cc1 | -8.54
53 | CCOC(=O)c1cc(-c2ccccc2)nn1Cc1cc(C)no1 | -4.06
54 | Cc1sc2ncnc(N3CCC(C(=O)Nc4ccc(Cl)cc4Cl)CC3)c2c1C | -7.65
55 | O=C(NC1CC1)C1CCN(C(=O)c2ccc(Cl)cc2)CC1 | 19.8
56 | Cc1cccn2c(=O)c3cc(C(=O)NCC4CCCO4)c(=N)n(CC4CCCO4)c3nc12 (stereo not shown) | -81.9
57 | O=C(/C=C/c1ccco1)NCC1COc2ccccc2O1 (stereo not shown) | -0.808
58 | CCOC(=O)c1ccc(NS(=O)(=O)c2cc3c4c(c2)CCN4C(=O)CC3)cc1 | -9.74
59 | Cc1cccc(CSc2ccc3nnc(-c4ccccn4)n3n2)c1 | -75.7
60 | CCN1CCN(CCNC(=O)Nc2ccc([N+](=O)[O-])cc2)CC1 | -12.2
61 | CC(C)(C)NC(=O)C(c1ccco1)N(C(=O)c1csnn1)c1ccccc1 (stereo not shown) | -4.55
62 | COCCNC(=O)COc1ccc(N(C)S(=O)(=O)c2ccc3ccccc3c2)cc1 | -62
63 | CCOc1ccc2[nH]c3c(NCCO)ncnc3c2c1 | 23.1
64 | C=CCn1c(SCc2ccc3nonc3c2)nnc1-c1cccs1 | -68.7
65 | F[B-](F)(F)F.O=[N+]([O-])c1ccc2nc(-[n+]3c(-c4ccccc4)cc(-c4ccccc4)cc3-c3ccccc3)[nH]c2c1 | -61.8
66 | Cc1c(C)n(C)c2ccc(C(=O)N3CCN(c4ccccc4)CC3)cc12 | -5.05

Row | SMILES | hERG current change (%, negative = inhibition) at 10uM [%]
67 | O=C(c1ccsc1)N1CCCC(N2CCN(c3cccc(C(F)(F)F)c3)CC2)C1 (stereo not shown) | -64.2
68 | COc1cc(CNC2CCCC2)c(Br)cc1OCc1ccccc1.Cl | -72.1
69 | O=C(NCc1ccc2c(c1)OCO2)c1cc2ccccc2oc1=O | 12
70 | CCOc1cc(/C=N/O)ccc1OS(=O)(=O)c1ccc(C)cc1 | -5.21
71 | Cc1cc([N+](=O)[O-])nn1CC(=O)Nc1cnc2ccccc2c1 | -81.1
72 | COc1ccc(C2CC(c3ccc(Br)cc3)=NN2C(=O)CN2CCCC2)cc1 (stereo not shown) | -68.1
73 | COc1ccc(CN2C(=O)c3cccnc3C2=O)cc1S(=O)(=O)NC1CCCCC1C (stereo not shown) | 10.8
74 | COc1ccc(-c2cc(C(F)(F)F)c3c(N)c(C(=O)NCCSC)sc3n2)cc1 | -10.7
75 | CC(C)[C@H](NC(=O)c1ccco1)C(=O)OCC(=O)NC12CC3CC(CC(C3)C1)C2 | -18.7
76 | O=C(NCC(=O)N1CCN(c2ccccc2O)CC1)c1cccs1 | 3.84
77 | CCOc1ccc(N2CC(C(=O)Nc3ccccc3C(=O)NC3CC3)CC2=O)cc1 (stereo not shown) | -76.7
78 | CCN(CC)CCn1c2ccccc2c2nc(C)sc21 | -30.6
79 | Cc1noc(C)c1CSc1nnc(C)c(=O)[nH]1 | 7.14
80 | OCCCNc1nc(-c2ccccc2)c2cc(Cl)ccc2n1 | 3.04
81 | Cn1c(CN2CCCCC2)nc2cc(NC(=O)c3cccs3)ccc21 | -31.2
82 | CCOc1ccc(C2C(C(=O)NC)=C(C)Nc3nc4ccccc4n32)cc1OC (stereo not shown) | 11.9
83 | Cl.OC(Cc1ccccc1)(c1ccccc1)C1CN2CCC1CC2 (stereo not shown) | -49.7
84 | O=C(NCCc1ccccc1)C1CCN(C2CCN(Cc3ccco3)CC2)CC1 | -62.7
85 | Cc1cnccc1CN(C)C(=O)CC1C(=O)NCCN1CC1CCCCC1 (stereo not shown) | -4.59
